Results on 16 compounds are retold here after PubChem BioAssay (NCI).

Common to all, as to test: NCI-60 one-dose screen, 48 h (100 = growth as untreated, 0 = no growth, -100 = all killed)
The test system of one experiment is RPMI-8226 leukemia. Particulars: 10 µM.
Another experiment has as its system OVCAR-8 ovarian. To be noted: 10 µM.
The next experiment concerns OVCAR-5 ovarian. To be noted: 10 µM.
In another experiment the test system is OVCAR-4 ovarian. Particulars: 10 µM.
A further experiment has as its system SK-OV-3 ovarian. To be noted: 10 µM.
The next experiment concerns IGROV1 ovarian. Particulars: 10 µM.
For the next experiment, the system named is OVCAR-3 ovarian. Particulars: 10 µM.
The subject of a further experiment is HS 578T breast. To be noted: 10 µM.
The test system of a further experiment is NCI/ADR-RES ovarian. To be noted: 10 µM.
The next experiment deals with T-47D breast. To be noted: 10 µM.
Another experiment deals with BT-549 breast. To be noted: 10 µM.
A further experiment deals with MDA-MB-435 melanoma. To be noted: 10 µM.
The subject of a further experiment is SW-620 colon. To be noted: 10 µM.
For a further experiment, the system named is MCF7 breast.
The subject of the next experiment is HCT-116 colon. Particulars: 10 µM.
The next experiment has as its system HCC-2998 colon. Particulars: 10 µM.
Another experiment deals with KM12 colon. Particulars: 10 µM.
A further experiment deals with SR leukemia. Particulars: 10 µM.

Values joined by “and” are separate entries in the source; they are usually repeats but may differ in a detail not shown here. Equal entries are not always repeated. About 83,000 compounds went through this panel and 20% of them were active in at least one assay; those are over-represented in the sample as a whole.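 The test compound was applied at a single concentration to cells in 96-well plates for 48 hours, and percent growth was recorded.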 A number with no mark means an inactive call. Active and inactive are the calls of the source. The calls were made as follows: active = growth percent below 10; inactive = the rest.

As to `CN(CC(=O)O)c1ccc(/C=C/c2ccnc3ccccc23)cc1`, the growth in the experiment on RPMI-8226 leukemia is 70.4%; in the experiment with OVCAR-8 ovarian, 80%; in the experiment with OVCAR-5 ovarian, 123%; in the experiment with OVCAR-4 ovarian, 86.2%; with SK-OV-3 ovarian, 91.3%; in the experiment on IGROV1 ovarian, 77.4%. Further, the growth in the experiment with OVCAR-3 ovarian is 90.4%; in the experiment with HS 578T breast, 84.6%; in the experiment with NCI/ADR-RES ovarian, 89.3%; in the experiment on T-47D breast, 55.4%; in the experiment with BT-549 breast, 65.3%; in the experiment with MDA-MB-435 melanoma, 38.1%. The growth is 84.3% with SW-620 colon; 31.8% in the experiment with MCF7 breast (10 µM); 89.4% in the experiment with HCT-116 colon; 91.9% in the experiment on HCC-2998 colon; 85.2% with KM12 colon.

On to `CCC(=O)Oc1ccc(/C=N/NC(N)=S)nc1`, for which the growth in the experiment with RPMI-8226 leukemia was 50.3%; in the experiment on OVCAR-8 ovarian, 23.5%; with OVCAR-5 ovarian it was 108%; in the experiment on OVCAR-4 ovarian, 56.2%; in the experiment with SK-OV-3 ovarian, 78%; in the experiment with IGROV1 ovarian, 45%. In addition, the growth was 57.3% with OVCAR-3 ovarian; 117% with HS 578T breast; 35.7% in the experiment with T-47D breast; 51.2% in the experiment on BT-549 breast; 54.9% in the experiment with MDA-MB-435 melanoma; 49.5% in the experiment on SW-620 colon. Besides, the growth in the experiment on MCF7 breast (10 µM) is 22.5%; in the experiment with HCT-116 colon, 42%; with KM12 colon it was 60.5%.

On to `ClCCn1c(CCl)nc2ccc(Cl)cc21`, for which the growth in the experiment on SR leukemia is -32.4% (active); in the experiment on RPMI-8226 leukemia, -22.2% (active); with OVCAR-8 ovarian it was -33% (active); with OVCAR-5 ovarian it was -22.9% (active); in the experiment on OVCAR-4 ovarian, -18.9% (active); with IGROV1 ovarian it was -62.5% (active). The growth in the experiment on OVCAR-3 ovarian was -89.6% (active); in the experiment on HS 578T breast it was -10.9% (active); in the experiment on BT-549 breast, -66.2% (active); in the experiment on MDA-MB-435 melanoma it was -83% (active); in the experiment with SW-620 colon, -54.6% (active); in the experiment on MCF7 breast (10 µM), -6.55% (active). Also, the growth in the experiment with HCT-116 colon was -28.9% (active); in the experiment with HCC-2998 colon it was -2.45% (active); with KM12 colon it was -43% (active).

`COc1ccc(N)c2c1C(=O)c1ccccc1C2=O`: the growth with RPMI-8226 leukemia was 88.9%; with OVCAR-8 ovarian, 95.7%; in the experiment with OVCAR-5 ovarian, 103%; in the experiment on OVCAR-4 ovarian, 109%; with SK-OV-3 ovarian it was 89.4%; with IGROV1 ovarian it was 88.7%. In addition, the growth in the experiment with OVCAR-3 ovarian is 115%; in the experiment with HS 578T breast, 107%; with T-47D breast it was 81.9%; with MDA-MB-435 melanoma it was 108%; in the experiment on SW-620 colon, 106%; in the experiment on MCF7 breast (10 µM) it was 95.2%. Besides, the growth in the experiment with HCT-116 colon is 102%; with HCC-2998 colon, 105%; in the experiment on KM12 colon, 102%.

For the compound `COc1cc2c(cc1C[N+](C)(C)CSc1ccccc1)-c1ccccc1CC2`, in the experiment with MCF7 breast (100 µM), the growth is -75.8% (active) and -73.3% (active).

Take `C=C1N(C)c2ccc(Cl)cc2C1(C)C`: the growth in the experiment on RPMI-8226 leukemia is -13.2% (active); in the experiment with OVCAR-8 ovarian it was 67.9%; in the experiment on OVCAR-5 ovarian, 82.9%; in the experiment on OVCAR-4 ovarian, 60.7%; with SK-OV-3 ovarian it was 82%; in the experiment with OVCAR-3 ovarian, 42.9%. For the same compound, the growth was 49.8% in the experiment with HS 578T breast; 33.7% with T-47D breast; 66.9% in the experiment with BT-549 breast; 77.1% with MDA-MB-435 melanoma; 57.4% with SW-620 colon; 89% in the experiment on MCF7 breast (10 µM). Besides, the growth with HCT-116 colon is 17.2%; with HCC-2998 colon, 68.7%; in the experiment with KM12 colon it was 40.2%.

For `C=C(C)[C@@H]1CCc2c(O)c(O)c(=O)cc(C)c2C1`, the growth with MCF7 breast (100 µM) is -84.1% (active) and -67.9% (active).

In the case of `Nc1nc(N)c2cc(Sc3ccc4ccccc4c3)ccc2n1`, the growth was -26.3% (active) with SR leukemia; -11.9% (active) in the experiment with RPMI-8226 leukemia; 34.8% in the experiment with OVCAR-8 ovarian; 50.5% in the experiment on OVCAR-5 ovarian; 62.3% with SK-OV-3 ovarian; 27.8% with IGROV1 ovarian. Moreover, the growth is 38.8% in the experiment on OVCAR-3 ovarian; 61.7% with HS 578T breast; 45.8% in the experiment on T-47D breast; 67.4% in the experiment with BT-549 breast; 33.8% in the experiment with MDA-MB-435 melanoma; 18.9% in the experiment on SW-620 colon. For the same compound, the growth in the experiment on MCF7 breast (10 µM) was 25.2%; with HCT-116 colon it was 15.4%; in the experiment on HCC-2998 colon it was -39.4% (active); in the experiment with KM12 colon, 23.8%.

On to `Cc1cc(Cl)ccc1NC(=O)/C(Cl)=C1/Sc2ccccc2NC1=O`, for which the growth in the experiment on SR leukemia is 100%; with RPMI-8226 leukemia, 69.4%; in the experiment with OVCAR-5 ovarian, 93.5%; in the experiment with OVCAR-4 ovarian it was 89.8%; with SK-OV-3 ovarian, 103%; with IGROV1 ovarian it was 68.7%. For the same compound, the growth in the experiment with OVCAR-3 ovarian is 95.4%; in the experiment with HS 578T breast it was 122%; in the experiment on T-47D breast, 50.3%; in the experiment with BT-549 breast it was 115%; with MDA-MB-435 melanoma, 99.7%; in the experiment with SW-620 colon, 113%. For the same compound, the growth is 70.8% in the experiment on MCF7 breast (10 µM), 76.7% in the experiment on HCT-116 colon, 119% in the experiment with HCC-2998 colon and 96.4% with KM12 colon.

As for `Clc1c(Cl)c(Cl)c2c(nnn2C2CCCO2)c1Cl` (stereo not drawn), in the experiment with MCF7 breast (100 µM), the growth is 3.55% (active) and -84.2% (active).

For `CN(C)CCNc1cccc2sc3ccc(O)cc3c(=O)c12`, the growth was 73.4% in the experiment on RPMI-8226 leukemia; 36% in the experiment with OVCAR-8 ovarian; 78.8% with OVCAR-5 ovarian; 52.8% in the experiment on OVCAR-4 ovarian; 51.1% with SK-OV-3 ovarian; 50.1% with IGROV1 ovarian. Also, the growth was 41.8% in the experiment on OVCAR-3 ovarian; 69.4% in the experiment with HS 578T breast; 64.4% in the experiment with T-47D breast; 65.8% in the experiment on BT-549 breast; 29.3% in the experiment on MDA-MB-435 melanoma; 24.5% with SW-620 colon. In addition, the growth with MCF7 breast (10 µM) was 27.8%; with HCT-116 colon it was 25.3%; with HCC-2998 colon, 17.9%; in the experiment on KM12 colon it was 24.7%.

For `CCOC(=O)[C@]1(Br)CC[C@@]1(Br)C(=O)OCC`, the growth in the experiment with RPMI-8226 leukemia was 96.8%; in the experiment on OVCAR-8 ovarian it was 95.6%; in the experiment with OVCAR-5 ovarian it was 104%; in the experiment on OVCAR-4 ovarian, 101%; with SK-OV-3 ovarian, 112%; in the experiment with IGROV1 ovarian, 52.1%. For the same compound, the growth was 133% in the experiment on OVCAR-3 ovarian; 102% in the experiment on HS 578T breast; 70.7% with T-47D breast; 123% with BT-549 breast; 94.8% in the experiment on MDA-MB-435 melanoma; 76.2% with SW-620 colon. The growth with MCF7 breast (10 µM) was 93.4%; in the experiment with HCT-116 colon, 88.9%; in the experiment with HCC-2998 colon, 124%; in the experiment on KM12 colon, 142%.

Consider `S=C1SCN(CCc2ccccc2)CN1CCc1ccccc1`, for which the growth is 61.2% in the experiment on SR leukemia; 55.8% with RPMI-8226 leukemia; 100% in the experiment with OVCAR-8 ovarian; 112% in the experiment with OVCAR-5 ovarian; 105% with IGROV1 ovarian; 116% in the experiment with OVCAR-3 ovarian. For the same compound, the growth with HS 578T breast is 105%; in the experiment on T-47D breast, 70.8%; in the experiment on BT-549 breast, 129%; in the experiment on MDA-MB-435 melanoma it was 98.6%; in the experiment with SW-620 colon, 89.4%; with MCF7 breast (10 µM) it was 40.7%. Further, the growth with HCT-116 colon was 102%; with HCC-2998 colon, 101%; with KM12 colon, 96.8%.

Turning to `CO[C@@]12[C@H](COC(N)=O)C3=C(C(=O)C(C)=C(N)C3=O)N1C[C@@H]1N[C@@H]12`, the growth with MCF7 breast (25 µM) was -17.6% (active) and -61.3% (active).

On to `COc1cc(N)ccc1Nc1c2ccccc2nc2ccccc12`, for which the growth in the experiment with SR leukemia was 10.1%; in the experiment with OVCAR-8 ovarian, 66.1%; with OVCAR-5 ovarian, 110%; with OVCAR-4 ovarian, 5.09% (active); in the experiment on SK-OV-3 ovarian, 93.9%; in the experiment with IGROV1 ovarian, 60.8%. The growth was 80.6% with OVCAR-3 ovarian; 102% in the experiment on HS 578T breast; 92.7% with NCI/ADR-RES ovarian; 92.3% with T-47D breast; 90% in the experiment on BT-549 breast; 87.9% in the experiment with MDA-MB-435 melanoma. The growth in the experiment on SW-620 colon is 4.74% (active); in the experiment with MCF7 breast (10 µM), 12.5%; in the experiment on HCT-116 colon it was -88.5% (active); in the experiment on HCC-2998 colon it was 94.8%; in the experiment on KM12 colon it was 36.2%.

As for `COc1ccc2oc(-c3ccc(Cl)cc3)c(N3CCN(C)CC3)c2c1`, the growth was -10.3% (active) in the experiment with RPMI-8226 leukemia; 31.8% in the experiment with OVCAR-8 ovarian; 2.8% (active) with OVCAR-5 ovarian; 78.2% in the experiment with OVCAR-4 ovarian; 55.1% in the experiment with SK-OV-3 ovarian; -87.5% (active) in the experiment on IGROV1 ovarian. For the same compound, the growth in the experiment on OVCAR-3 ovarian was 1.93% (active); with HS 578T breast, 28.3%; in the experiment with T-47D breast it was 14.6%; in the experiment on BT-549 breast it was 134%; in the experiment with MDA-MB-435 melanoma, -19.3% (active); in the experiment with SW-620 colon, 0.0094% (active). Moreover, the growth was -75.8% (active) in the experiment on MCF7 breast (10 µM), 22.4% in the experiment on HCT-116 colon, -12.4% (active) in the experiment with HCC-2998 colon and -46.6% (active) in the experiment with KM12 colon.
